Screens deposited in PubChem by National Center for Advancing Translational Sciences (NCATS).
Sampled rows, rich in hits. Any-hit rate of the full collection: about 1.3%.
TRPV1 potentiator – potentiators of human vanilloid receptor 1 (TRPV1) | 0.02% of 320,000 active | Q8NER1 | potentiation, % at 8.33 µM | TRPV1-expressing cells, Fluo-8 calcium influx, capsaicin EC20 potentiation; in the data active = potentiation above about 80%; inconclusive = between about 30% and that limit
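Cells expressing TRPV1 were dye-loaded with Fluo-8 and read kinetically: 10 s baseline, 3 min after compound (agonist portion), then 2 min after EC20 capsaicin (allosteric enhancer portion). Calcium-bound dye fluorescence at 480/520 nm.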
TRPV1 ag – agonists of human vanilloid receptor 1 (TRPV1); activation, % at 8.33 µM; TRPV1-expressing cells, Fluo-8 calcium influx, agonist mode; AID 540275; Q8NER1; 0.19% of 320,000 active; in the data active = activation above about 80%; inconclusive = between about 30% and that limit
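TRPV1-expressing cells were cultured overnight at 35.5C and loaded with Fluo-8 calcium dye for 40 to 90 min at room temperature. After a 10 s baseline, compound was added and calcium influx was read kinetically for 3 min (ex 480/em 520 nm).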
KCNH2 3.1 block – KCNH2 3.1 (human) potassium channel inhibition | U2OS KCNH2 3.1, thallium flux FluxOr; hits give low values | 0.95% of 340,000 active | activity change, % (tested at about 1.8 µM) | AID 720553;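 active = maximum activity change below -70%; inconclusive = maximum activity change from -70% to -50%; inactive = maximum activity change above -50%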;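 also: thallium influx rate constant from kinetic fluorescence after stimulation buffer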
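We transduce U2OS cells with the mutant 3.1 virus, culture them overnight, load FluxOr with Red40 quencher for 45 min, then add stimulation buffer and read kinetically for 2 min to derive a normalized rate constant.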
hERG WT inh – KCNH2 (human, wildtype) channel inhibition; Q12809; U2OS, BacMam KCNH2, thallium flux FluxOr; hits give low values; activity change, % at 1.84 µM; 0.37% of 340,000 active;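 active = maximum activity change below -70%; inconclusive = maximum activity change between -70% and -50%; inactive = maximum activity change above -50%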
Target sequence (Q12809 whole entry, looked up): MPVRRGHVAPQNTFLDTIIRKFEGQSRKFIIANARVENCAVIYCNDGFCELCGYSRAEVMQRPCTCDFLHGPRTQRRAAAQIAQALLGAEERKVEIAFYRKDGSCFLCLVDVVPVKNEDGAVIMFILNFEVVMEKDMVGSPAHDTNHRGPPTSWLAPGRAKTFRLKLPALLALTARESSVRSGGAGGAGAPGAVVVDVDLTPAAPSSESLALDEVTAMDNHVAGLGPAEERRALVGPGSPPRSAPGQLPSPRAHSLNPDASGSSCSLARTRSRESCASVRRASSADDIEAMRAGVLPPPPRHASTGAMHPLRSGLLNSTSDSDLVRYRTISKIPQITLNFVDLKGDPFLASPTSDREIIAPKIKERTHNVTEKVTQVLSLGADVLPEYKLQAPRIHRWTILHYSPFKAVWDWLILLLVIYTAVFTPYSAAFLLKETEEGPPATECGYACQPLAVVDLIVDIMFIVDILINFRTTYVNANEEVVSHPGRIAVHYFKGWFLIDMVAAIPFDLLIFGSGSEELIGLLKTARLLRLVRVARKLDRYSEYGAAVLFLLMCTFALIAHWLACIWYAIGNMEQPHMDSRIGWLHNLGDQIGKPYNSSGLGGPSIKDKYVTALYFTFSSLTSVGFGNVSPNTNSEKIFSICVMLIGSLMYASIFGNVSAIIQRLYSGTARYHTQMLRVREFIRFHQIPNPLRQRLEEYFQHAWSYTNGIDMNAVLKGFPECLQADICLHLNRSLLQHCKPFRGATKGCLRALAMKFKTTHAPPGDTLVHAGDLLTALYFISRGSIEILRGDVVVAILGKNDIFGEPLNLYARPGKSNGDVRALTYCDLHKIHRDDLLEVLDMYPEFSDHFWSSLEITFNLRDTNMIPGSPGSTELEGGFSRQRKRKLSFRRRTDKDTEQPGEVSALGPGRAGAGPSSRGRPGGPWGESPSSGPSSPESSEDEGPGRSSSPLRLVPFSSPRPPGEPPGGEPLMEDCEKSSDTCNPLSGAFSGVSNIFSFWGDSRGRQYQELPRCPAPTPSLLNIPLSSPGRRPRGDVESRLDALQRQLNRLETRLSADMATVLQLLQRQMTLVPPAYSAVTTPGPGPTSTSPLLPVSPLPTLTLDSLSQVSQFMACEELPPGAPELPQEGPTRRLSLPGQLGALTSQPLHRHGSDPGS
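U2OS cells transduced with wild-type KCNH2 virus are loaded with FluxOr dye for 45 min, and thallium flux is measured in kinetic reads before and after stimulation buffer. Rate constants are normalized to DMSO controls.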
Each line names hits and unclear results; the compound was inactive in the other large screens.

COc1ccc2c(c1)[C@H]1[C@H](CO2)[C@H](c2ccccc2)[C@]2(C)C(=O)N(Cc3ccc(C)cc3)CC(=O)N12	none (no result: TRPV1 potentiator, TRPV1 ag)
CCOc1ccc2nc(NC(=O)C3CCN(C(=O)c4ccco4)CC3)sc2c1	none
O=C(CCCc1ccccc1)c1ccccc1	TRPV1 ag inconclusive
CNc1oc(/C=C/c2cc(OC)c(OC)c(OC)c2)nc1C#N	none (no result: KCNH2 3.1 block, hERG WT inh)
CCOc1ccc(OCCC(=O)OCC(=O)NCCc2ccc(S(N)(=O)=O)cc2)cc1	none
COc1cccc(CN2CCC(N(CCc3ccccc3)Cc3ccccc3)CC2)c1OC	KCNH2 3.1 block -91
Cc1ccc(-n2nc(C)c3c(C)c(CCC(=O)NCc4ccccc4)c(C)nc32)cc1	TRPV1 ag 82, KCNH2 3.1 block -107
COc1ccc(CNC(=O)CCCSc2ccccc2)cc1	TRPV1 ag inconclusive
FC(F)(F)c1cccc(NC(=S)NNC(=S)Nc2cccc(C(F)(F)F)c2)c1	none (no result: KCNH2 3.1 block, hERG WT inh)
NC(=S)NNC(=O)Nc1cccc(Cl)c1	none
CC(C)(C)OC(=O)NCCc1onc(-c2cccc([N+](=O)[O-])c2)c1C(=O)O	none (no result: TRPV1 potentiator, TRPV1 ag)
COc1ccnc(-n2cccc2C#N)c1C#N	none
CC(=O)c1cccc(N(C(=O)c2ccco2)C(C(=O)NC2CCCC2)c2ccncc2)c1 (stereo unspecified)	hERG WT inh -115
Cc1ccc(S(=O)(=O)Oc2ccc(/C=C3\C(=N)N4N=C(S(C)(=O)=O)SC4=NC3=O)cc2)cc1	KCNH2 3.1 block -115
CCCCc1ccc(S(=O)(=O)Nc2nnc(C)s2)cc1	none
Cc1ccc(S(=O)(=O)n2nc(C)cc2C)cc1	none
CCCCCN1CSC(=S)N(Cc2ccccc2)C1	hERG WT inh -73.9
C[C@H](CO)N1C[C@H](C)[C@H](CN(C)C(=O)c2ccc3ccn(C)c3c2)OCc2cnnn2CCCC1=O	none (no result: TRPV1 potentiator, TRPV1 ag)
O=c1c(S(=O)(=O)c2ccc(Cl)cc2)cn(Cc2cccc(F)c2)c2ccc(F)cc12	KCNH2 3.1 block -81.6, hERG WT inh inconclusive
O=C(Nc1ccc(CN2CCOCC2)cc1)c1ccc(-c2ccc(Br)cc2)o1	KCNH2 3.1 block -103
Clc1ccc(CN2CCC(c3nc4ccc(Cl)cc4[nH]3)CC2)cc1	KCNH2 3.1 block -97, hERG WT inh -96
COc1ccc(S(=O)(=O)NCCC(=O)NCc2ccc(F)cc2)cc1	KCNH2 3.1 block -80
Cc1c(CCOC(=O)CC23CC4CC(CC(C4)C2)C3)sc[n+]1Cc1ccccc1	none
N#Cc1c(NC(=O)COC(=O)c2ccc(O)cc2O)sc2c1CCC2	none
O=C1CCC(C(=O)N2CCN(c3cnccn3)CC2)CN1CCc1ccccc1 (stereo unspecified)	none (no result: TRPV1 potentiator, TRPV1 ag)
Cc1ccc(Nc2nc(N)nc(CSc3nc4ccccc4s3)n2)cc1	KCNH2 3.1 block -72
Cc1ccccc1N1C(=O)c2cc(S(N)(=O)=O)c(Cl)cc2NC1C (stereo unspecified)	none
O=C(CNC(=S)N(CCCN1CCOCC1)Cc1cccs1)NCc1ccccc1Cl	KCNH2 3.1 block -123.0, hERG WT inh -112.6
Cc1nc(N2CCN(c3ccccn3)CC2)c2c(C)c(C(=O)Nc3ccc(Cl)cc3)sc2n1	none
CCN(CC)CCCNC(=O)c1[nH]c2ccccc2c1Sc1ccc(Cl)cc1	KCNH2 3.1 block -111, hERG WT inh -127
Cc1ccc(NCc2nnc(SCc3ccc(C#N)cc3)n2Cc2ccco2)c(C)c1	KCNH2 3.1 block inconclusive, hERG WT inh -97
COc1cccc(CN2CCN(C(c3ccccc3)c3ccccc3)CC2)c1O	KCNH2 3.1 block -74.1
COc1cccc(CNC(=O)C2CCC(CNS(=O)(=O)c3cccc4cccnc34)CC2)c1 (stereo unspecified)	none
Cc1ccccc1CCN(CC(=O)NCc1ccc(F)cc1)C(=O)c1csnn1	none
O=C(Nc1ccc(Cl)cc1)[C@@H]1[C@@H]2C(=O)N(c3ccc(Cl)cc3)C(=O)[C@@H]2[C@H]2C=CC=NN21	KCNH2 3.1 block -114
COc1ccc(S(=O)(=O)N2CCCCC2)cc1NC(=O)Cc1cccs1	KCNH2 3.1 block -76
O=C(COc1ccccc1[N+](=O)[O-])Nc1ccc(NC(=O)c2cc3ccccc3o2)cc1	KCNH2 3.1 block -119
COc1ccccc1NC(=O)CN1CCN(CC(=O)Nc2ccc(F)cc2F)CC1	KCNH2 3.1 block -86
Cc1ccc(C)c(N(C(=O)CNC(=O)c2ccco2)C(C(=O)NCC2CCCO2)c2ccccc2)c1 (stereo unspecified)	TRPV1 ag inconclusive, KCNH2 3.1 block -75
O=C(Nc1ccncc1)Nc1cccc(Cl)c1Cl	TRPV1 ag inconclusive
O=C(Nc1ccccc1NC(=O)c1ccco1)c1ccco1	none (no result: KCNH2 3.1 block)
CC(COc1ccccc1)N1CCC(CO)(CCc2ccccc2)CC1 (stereo unspecified)	KCNH2 3.1 block -101, hERG WT inh inconclusive
CN1C(=O)[C@H]2[C@@H](c3ccc(C(F)(F)F)cc3)N[C@]3(CCCN(Cc4ccco4)C3=O)[C@H]2C1=O	none (no result: TRPV1 potentiator, TRPV1 ag)
CCN1CSC(=S)N(Cc2ccccc2)C1	none
CCN(CC)CCCN(C(=O)c1ccc(OC)cc1)c1nc(-c2ccc(OC)cc2)cs1	KCNH2 3.1 block -95, hERG WT inh inconclusive
COc1ccc(NC(=O)C2CCCN(c3nccc(C)n3)C2)cc1 (stereo unspecified)	TRPV1 ag 94
O=C(c1cccs1)N1C[C@H](O)[C@@H](n2cc(C3CC3)nn2)C[C@@H]1c1ccccc1	none (no result: TRPV1 potentiator, TRPV1 ag)
S=C(NCc1ccccc1)NNc1nc2ccccc2[nH]1	KCNH2 3.1 block -74
COc1ccc(C(CNC(=O)c2ccc(-c3nc4ccccc4s3)o2)N2CCCC2)cc1 (stereo unspecified)	none
CC(=O)NS(=O)(=O)c1ccc(NC(=O)c2ccc3c(c2)OCO3)cc1	none
Cc1ccc(S(=O)(=O)CC(C)N2CCOCC2)c(S(=O)(=O)CC(C)N2CCOCC2)c1 (stereo unspecified)	hERG WT inh -224
C(=N\Nc1nc(-c2ccccc2)cs1)/c1cccnc1	TRPV1 ag inconclusive
COc1cc2c(-c3cc(F)cc(F)c3)c(-c3ccsc3)oc(=O)c2cc1OC	KCNH2 3.1 block -106
O=C1c2ccccc2C(=O)N1CSc1nnc(Nc2ccccc2)s1	KCNH2 3.1 block -105.0
Nc1cc(C(F)(F)F)ccc1S(=O)(=O)Nc1cccc2c1NCCC2	none (no result: KCNH2 3.1 block, hERG WT inh)
Nc1cc(Cl)cc2c1-c1ccc(Cl)cc1C2	none (no result: TRPV1 potentiator, TRPV1 ag)
O=C(Nc1ccc(Cl)cc1)Nc1cccc2nsnc12	TRPV1 ag 86.6
COc1cc(CCCN2C(=S)NC[C@@H]2c2ccccc2)cc(OC)c1OC	KCNH2 3.1 block -94
O=c1cc(CN2CCN(C/C=C/c3ccccc3)CC2)c2cc(O)ccc2o1	KCNH2 3.1 block -98.6, hERG WT inh -132.9
O=C(N/N=C/c1ccc(F)cc1)c1ccc(-n2cnnn2)cc1	TRPV1 ag inconclusive
CC1(C)OC(=O)C2(Cc3c(F)cccc3N3CCCC32)C(=O)O1 (stereo unspecified)	none (no result: KCNH2 3.1 block, hERG WT inh)
Cc1nc(N2CCN(c3ccccn3)CC2)c2c(C)c(C(=O)Nc3c(F)cc(F)cc3Br)sc2n1	KCNH2 3.1 block -95.1
Cc1ccc(CNC(=O)C(=O)NCC2CCCN2S(=O)(=O)c2cccs2)cc1 (stereo unspecified)	none
Cc1cccc(Nc2nc(N)nc(CN3CCN(c4ccccc4F)CC3)n2)c1	KCNH2 3.1 block -80 (no result: TRPV1 potentiator, TRPV1 ag)
